Assay results as given in PubChem BioAssay AID588689 (Southern Research Specialized Biocontainment Screening …, 2011).
In all, about 340,000 compounds went through this assay and about 1,000 (0.29%) were called active. No stated cut-off is given here; in the data, inconclusive means inhibition above about 29% without an active follow-up result; inactive means below that. A selection follows. Entries with a potency or affinity are not part of this list.

Biological target: Genome polyprotein (Dengue virus type 2 (strain 16681-PDK53)) (UniProt P29991)
Experiment: Dengue-2 NS5 methyltransferase inhibitors, primary screen, biochemical, confirmation dose response (AID 588689)
Conditions: Dengue-2 NS5 methyltransferase capping enzyme assay, at 25 µM, stronger effect = higher value

Structure (SMILES)	inhibition	inhibition (measured here: pilot screen replicate inhibition)
O=C(NCCN1CCOCC1)C1CC(=O)N(c2ccc(Cl)cc2)C1 (stereo unspecified)	-16.7% (inactive)	
S=C(NCc1ccco1)Nc1ccc(Br)cn1	-6.51% (inactive)	
Cc1ccccc1S(=O)(=O)N(CC(O)CN1CCCCC1)c1ccccc1 (stereo unspecified)	-8.27% (inactive)	
COc1ccc(C(=Cc2cc(OC)c(OC)cc2[N+](=O)[O-])C(=O)O)cc1	-1.59% (inactive)	
CCOc1ccc(C(=O)Cc2cc(OC)c(OC)cc2[N+](=O)[O-])cc1	-1.39% (inactive)	
CCOc1ccc(N2C(=O)/C(=C\c3ccccc3OC)S(=O)(=O)C2c2cccc([N+](=O)[O-])c2)cc1 (stereo unspecified)	-7.02% (inactive)	
COc1cc(C(=O)N2CCN(c3ccccc3)CC2)c([N+](=O)[O-])cc1OC	-3.88% (inactive)	
CCOC(=O)C1CCCN(C(=O)c2cn(C)c(=O)c3cc(OC)c(OC)cc23)C1 (stereo unspecified)	-5.65% (inactive)	
C#CCOCCOCCOCCNc1nc(N2CCOCC2)nc(N2CCN(C(=O)CCCCCCCCCCNC(=O)Cn3cc(CCCCCN)nn3)CC2)n1	9.92% (inactive)	
Cc1cc(Cl)ccc1OC(C)C(=O)N1CCCN(C(=O)C(C)Oc2ccc(Cl)cc2C)CC1 (stereo unspecified)	-1.34% (inactive)	
COc1ccc(C2(CNC(=O)CCC(=O)O)CCCC2)cc1OC	-1.37% (inactive)	-4.84%
O=Cc1ccc(-c2ccc(F)cc2)o1	-6.55% (inactive)	
Cc1[nH][nH]c(=O)c1C(c1ccc(-c2ccc(Cl)c(Cl)c2)o1)c1c(C)[nH][nH]c1=O	61.3% (inactive)	
O=C(O)c1ccc(-c2cccc(Cl)c2)o1	-4.79% (inactive)	
Cc1[nH][nH]c(=O)c1C(c1ccc(-c2ccc(Cl)cc2)o1)c1c(C)[nH][nH]c1=O	21% (inactive)	
CCC(OC(=O)c1nsc(Cl)c1Cl)C(=O)NCC1CCCO1 (stereo unspecified)	-4.98% (inactive)	
CCCc1cc(=O)oc2cc(C)cc(OC(C)C(=O)NCc3cccnc3)c12 (stereo unspecified)	-9.54% (inactive)	
NC(=O)Cn1c(O)c(N=NC(=O)CNC(=O)/C=C/c2ccccc2)c2ccccc21	3.88% (inactive)	
CC(C)CC(COCc1cccc(Cl)c1)N1CCN(C(=O)c2cccc(C(F)(F)F)c2)CCC1=O (stereo unspecified)	0.79% (inactive)	
CCOc1ccccc1CN1CCNC(=O)C1CC(=O)NC1CCCCCC1 (stereo unspecified)	7.85% (inactive)	
CC(C)CCn1c(SCC(=O)Nc2ccccc2C(F)(F)F)nc2nccnc2c1=O	-2.66% (inactive)	
CCOC(=O)C1CCN(S(=O)(=O)c2ccc(CNC(=O)c3ccccc3)s2)CC1	-13.1% (inactive)	
COC(=O)Nc1ccc(S(=O)(=O)N2CCCC(C(=O)N3CC(C)OC(C)C3)C2)cc1 (stereo unspecified)	-5.54% (inactive)	

Structure (SMILES)	inhibition	inhibition (measured here: pilot screen replicate inhibition)
O=C(CSc1nnc2ccc(-c3ccccn3)nn12)Nc1ccc(F)cc1	2.75% (inactive)	
C[C@@H]1CN(C(=O)c2cc(COc3cccc(C(F)(F)F)c3)on2)C[C@H](C)O1	-9.08% (inactive)	
COc1ccccc1C(=O)Nc1ccnn1C1CCN(Cc2cn(C)c3ccccc23)CC1	-3.88% (inactive)	
CCC(CC)=NNc1ccc([N+](=O)[O-])cc1[N+](=O)[O-]	-0.89% (inactive)	
C/C(CCC(=O)O)=N/Nc1ccc([N+](=O)[O-])cc1[N+](=O)[O-]	-3.25% (inactive)	
Cc1ccc(CN2CCN(CC(=O)NC(C)CCc3ccccc3)C2=O)cc1 (stereo unspecified)	-4.17% (inactive)	
CCCc1cc(=O)c2ccc(OCC(C)=O)cc2o1	-9.24% (inactive)	
COCCC(=O)NNS(=O)(=O)c1ccc(Cl)cc1	5.47% (inactive)	
CC(C)N(CCNS(=O)(=O)c1ccc(Cl)cc1)C(C)C	0.97% (inactive)	
CCOc1ccc(NC(=O)c2ccc(S(=O)(=O)N3CCOCC3)cc2)cc1	1.78% (inactive)	
CC(C(=O)O)N1C(=O)C2C3c4ccccc4C(c4ccccc43)[C@@H]2C1=O (stereo partly specified)	-2.61% (inactive)	
CN1C(=O)C2C3c4ccccc4C(c4ccccc43)[C@@H]2C1=O (stereo partly specified)	-1.31% (inactive)	
CCC(C(=O)O)P(=O)(c1ccc(Cl)cc1)c1ccc(Cl)cc1 (stereo unspecified)	-8.59% (inactive)	
COC1=CC(=O)C(OC)=C(OC)C1=O	6.99% (inactive)	
CCCCCSc1nncc(=O)[nH]1	4.01% (inactive)	
COc1ccc(-c2cccc(NC(=O)c3cccs3)c2)nn1	-3.63% (inactive)	
O=C(CSc1nc2ccccc2s1)Nc1cc(S(=O)(=O)N2CCOCC2)ccc1Cl	-0.74% (inactive)	
O=C1SCC(c2ccc(Cl)cc2Cl)=NN1Cc1nnc(-c2ccccc2)o1	-1.48% (inactive)	
O=c1[nH]cnc2c1sc1nc(-c3ccccc3)c3c(c12)CCCC3	-9.17% (inactive)	
O=C(O)CSc1ncnc2c1sc1nc(-c3ccccc3)c3c(c12)CCC3	22.7% (inactive)	
CCN(CC)c1ccc(S(=O)(=O)N2CCOCC2)cc1NC(=O)CSC(=S)N1CCCC1	-4.86% (inactive)	
COCCN(C(=O)CSc1nnc(-c2cccc(Cl)c2)n1N)c1c(N)n(CC(C)C)c(=O)[nH]c1=O	-1.15% (inactive)	
